{"source": "the supplement of paper PMC10338343", "note": "± gives the standard deviation.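 Also: 1 nM active piRISC with 0.1 nM target library at 33 °C single turnover.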"}
{"tested_on": "MILI (PIWIL2) piRISC loaded with piRNA #1 (26 nt)", "test": "pre-steady-state target cleavage rate (min^-1); guide: piRNA #1 5'p-UGAGGUAGUAGGUUGUAUAGUAUCCA; MIWI and MILI are mouse PIWI proteins and EfPiwi is from a freshwater sponge; tags in brackets are library labels; higher = faster piRNA-guided slicing of the target", "conditions": "auxiliary factor: 500 nM mouse GTSF1", "summary_of_the_method": "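The pre-steady-state cleavage rate was calculated from a burst-and-steady-state fit. Data came from Cleave-'n-Seq, in which […] transcribed, DNA-blocked target RNA library was mixed with 1 nM active affinity-purified piRISC carrying one synthetic guide, with or without 500 nM GTSF1 partner protein, in HEPES–potassium acetate buffer at 33 °C for 0–8 or 0–960 min. Uncleaved targets were sequenced and normalised to depth and to weakly complementary targets, three trials were pooled, and k3 was capped at 0.0001 min^-1.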"}
{"sequence": "GGAGACGAAACUAUACAACCUACUUCCUCA", "pre-steady-state target cleavage rate": "0.0627 ± 0.022"}
{"sequence": "GGAGACCUAUCUAAACAACCUACUACCUGA", "pre-steady-state target cleavage rate": "0.0477 ± 0.013"}
{"sequence": "GGAGAGGAAACUAUACAACCUACUAGCUCA", "pre-steady-state target cleavage rate": "0.0535 ± 0.019"}
{"sequence": "GGAGACCUAUGUUUACAACCUAGUACCUCA", "pre-steady-state target cleavage rate": "0.00404 ± 0.0027"}
{"sequence": "GGAGACCUAUGAUAUCAACCUACUAACCUCA", "pre-steady-state target cleavage rate": "0.00255 ± 0.0025"}
{"sequence": "GGAGACCUAUGAUAUGAAACCUACUACCUCA", "pre-steady-state target cleavage rate": "0.00314 ± 0.0026"}
{"sequence": "GGAGAGGAUUCUAUACAACCUAGUACCUCA", "pre-steady-state target cleavage rate": "0.0548 ± 0.0098"}
{"sequence": "GGAGACCUAUGUAUACAACCUACUACCCCA", "pre-steady-state target cleavage rate": "0.045 ± 0.011"}
{"sequence": "GGAGACCUAUGUAAACAACCUACUACGUCA", "pre-steady-state target cleavage rate": "0.00279 ± 0.0027"}
{"sequence": "GGAGACCUAUCUAUACAACUUACUACCUCA", "pre-steady-state target cleavage rate": "0.0156 ± 0.0023"}
{"sequence": "GGAGAGGUUACUAUACAACCUACUACCACA", "pre-steady-state target cleavage rate": "0.0673 ± 0.0096"}
{"sequence": "GGAGACCUAUGUAUACAACCUACUACGCUCA", "pre-steady-state target cleavage rate": "0.0944 ± 0.013"}
{"sequence": "GGAGACCUAACUAUACAACCUAGCUACCUCA", "pre-steady-state target cleavage rate": "0.0209 ± 0.008"}
{"sequence": "GGAGACCUAUGAAUACAACGUACUACCUCA", "pre-steady-state target cleavage rate": "0.00541 ± 0.0019"}
{"sequence": "GGAGACCUAAGUAUACAACCUACUACCACA", "pre-steady-state target cleavage rate": "0.0885 ± 0.012"}
{"sequence": "GGAGUCGAUACUAUACAACCUACUACCACA", "pre-steady-state target cleavage rate": "0.175 ± 0.014"}
{"sequence": "GGAGACCUAUGAUUACAACCUACUACCGCA", "pre-steady-state target cleavage rate": "0.00418 ± 0.004"}
{"sequence": "GGAGACCUAUGAUUACAUCCUUCUACCUCA", "pre-steady-state target cleavage rate": "0.00314 ± 0.0026"}
{"sequence": "GGAGAGGAUACUAUAGAACGUACUACCUCA", "pre-steady-state target cleavage rate": "0.00602 ± 0.0021"}
{"sequence": "GGAGACCUAUGAUAUGUUCCUACUACCUCA [g2:g12:cont:t1A]", "pre-steady-state target cleavage rate": "< 0.0001"}
{"sequence": "GGAGACCUUACUAUACAUCGUACUACCUCA", "pre-steady-state target cleavage rate": "0.0364 ± 0.0047"}
{"sequence": "GGAGACCUAACUAUACAACCGUACUACCUCA", "pre-steady-state target cleavage rate": "0.00506 ± 0.005"}
{"sequence": "GGAGACCUAUGAAUACAACAUACUACCUCA", "pre-steady-state target cleavage rate": "0.00332 ± 0.0021"}
{"sequence": "GGAGACCUAUCUUUACAACCUACAACCUCA", "pre-steady-state target cleavage rate": "0.0745 ± 0.01"}
{"sequence": "GGAGACCAUACUAAUCAACCUACUACCUCA", "pre-steady-state target cleavage rate": "0.17 ± 0.019"}
{"sequence": "GGAGACCAUUCUAUACAAGCUACUACCUCA", "pre-steady-state target cleavage rate": "0.254 ± 0.018"}
{"sequence": "GGAGACCUAACUAUAGAACCUACUACCUGA", "pre-steady-state target cleavage rate": "0.0124 ± 0.008"}
{"sequence": "GGAGACCUUACUAUACAACCCACUACCUCA", "pre-steady-state target cleavage rate": "0.0224 ± 0.0038"}
{"sequence": "GGAGAGGAUUCUAUAGAACCUACUACCUCA", "pre-steady-state target cleavage rate": "0.157 ± 0.011"}
{"sequence": "GGAGACCUAUGAAUACAACCGACUACCUCA", "pre-steady-state target cleavage rate": "0.00328 ± 0.003"}
{"sequence": "GGAGACCUUACUAUACAUCCUACUACGUCA", "pre-steady-state target cleavage rate": "0.141 ± 0.022"}
{"sequence": "GGAGACGAUUCUUUACAACCUACUACCUCA", "pre-steady-state target cleavage rate": "0.152 ± 0.011"}
{"sequence": "GGAGACCUAUGAUAUGUACCUACUACCUGA", "pre-steady-state target cleavage rate": "< 0.0001"}
{"sequence": "GGAGACCUAUGAUAUCAACGUACUAGCUCA", "pre-steady-state target cleavage rate": "< 0.0001"}
{"sequence": "GGAGACCUAUGAAUACAUCCUACUAGCUCA", "pre-steady-state target cleavage rate": "0.00797 ± 0.0028"}
{"sequence": "GGAGACCUAAGUAUACAACCUAGUACCUCA", "pre-steady-state target cleavage rate": "0.0133 ± 0.0034"}
{"sequence": "GGAGACCUAUCUAUACAACCUACUAGCUCA", "pre-steady-state target cleavage rate": "0.0827 ± 0.014"}
{"sequence": "GGAGACCUAAGUAUAGAACCUACUACCUCA", "pre-steady-state target cleavage rate": "0.0747 ± 0.013"}
{"sequence": "GGAGACCUAUGUAUACCAACCUACUACCUCA", "pre-steady-state target cleavage rate": "0.00297 ± 0.003"}
{"sequence": "GGAGACCUUAGUAUACAACCUUCUACCUCA", "pre-steady-state target cleavage rate": "0.00489 ± 0.0033"}
